Source: PubChem
NTR1 agonist = activates human neurotensin receptor 1; 330,000 compounds, 0.17% hits; P30989; NTR1-U2OS beta-arrestin-GFP spot imaging, agonist mode; AID 493036; activation, % at 20 µM;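 active = activation at or above 40% of the spot to cytoplasm intensity ratio, with at least 20 cells analyzed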;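 also: 0% = DMSO without peptide and 100% = 100 nM NTR1 peptide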
MEKK2mut PB1 HTS = signal of MEK5 binding to mutant human MEKK2 PB1 domain; AID 1530; percent response, % at 10 µM; 290,000 compounds, 0.35% hits; bead flow cytometry, Alexa488-MEK5 binding to MEKK2 mutant; in the data active = percent response above about 24%, passing the limit was not always enough
MEKK2 WT-MEK5 = raises or lowers MEK5 binding to wildtype human MEKK2 PB1 domain | Q9Y2U5 | bead flow cytometry, Alexa488-MEK5 binding to MEKK2 WT; actives lie on both sides | binding response (% of control), % at 10 µM | 290,000 compounds, 1.1% hits; in the data active = binding response below about 67% or above about 130%
TMEM16A act = activates or potentiates the mouse TMEM16A chloride channel; Q8BHY3; B-score at 10 µM; 340,000 compounds, 0.3% hits; HEK293 TMEM16A/YFP-H148Q/I152L, iodide quench fluorescence; hits give low values;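 active = fluorescence-ratio B-score plate-corrected deviation score at least 3 library SD below zero, with starting fluorescence score within 5 deviations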;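 also: channel opened by trigger with iodide after compound preincubation; score built on the fluorescence ratio of max minus min over baseline; more negative score means more quench and so TMEM16A activation or potentiation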
MEKK3 PB1 HTS = raises or lowers MEK5 binding to the human MEKK3 PB1 domain | binding response (% of control), % at 10 µM | Q99759 | bead-based flow cytometry, Alexa488-MEK5 binding to MEKK3; actives lie on both sides; 0 = blocked by unlabeled MEK5, 100 = vehicle | 290,000 compounds, 1.4% hits;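 active = binding response more than 3 SD above or below the average of its plate-row segment, actives on both sides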;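 also: Alexa488 bead fluorescence after subtracting the streptavidin-only scavenger bead signal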
Target sequence (Q99759 whole entry, looked up, the tested form may be a part): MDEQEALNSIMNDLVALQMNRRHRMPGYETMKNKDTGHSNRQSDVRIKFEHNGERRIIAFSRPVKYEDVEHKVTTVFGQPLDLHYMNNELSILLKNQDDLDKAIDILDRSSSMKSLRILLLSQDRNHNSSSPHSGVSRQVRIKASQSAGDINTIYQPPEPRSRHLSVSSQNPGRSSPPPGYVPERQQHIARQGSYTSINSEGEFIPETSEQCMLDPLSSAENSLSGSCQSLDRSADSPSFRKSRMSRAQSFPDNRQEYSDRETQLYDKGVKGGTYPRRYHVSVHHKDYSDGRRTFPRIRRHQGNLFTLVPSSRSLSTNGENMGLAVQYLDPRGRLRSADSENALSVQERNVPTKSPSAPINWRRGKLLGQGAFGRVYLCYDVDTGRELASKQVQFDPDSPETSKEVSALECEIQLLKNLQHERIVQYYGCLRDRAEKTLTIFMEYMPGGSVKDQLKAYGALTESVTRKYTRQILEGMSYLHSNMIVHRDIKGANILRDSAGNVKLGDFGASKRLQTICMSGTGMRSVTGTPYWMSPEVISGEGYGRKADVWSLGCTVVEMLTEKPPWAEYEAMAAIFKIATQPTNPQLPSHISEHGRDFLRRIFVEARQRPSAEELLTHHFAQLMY
ANO1 block = mouse TMEM16A channel inhibition, primary screen; Q8BHY3; HEK293 TMEM16A/YFP iodide influx fluorescence, ionomycin; normalized B-score (activity score, 25-100; higher = stronger inhibition) at 10 µM; 310,000 compounds, 1.2% hits;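 active = ratio plate-corrected score three or more library SD toward inhibition, starting fluorescence score within five deviations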;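 also: score derived from kinetic fluorescence span divided by baseline fluorescence per well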
MEKK2wt confirm = raises or lowers MEK5 binding to wildtype human MEKK2, retest. shares compounds with MEKK3 PB1 HTS. bead flow cytometry, Alexa488-MEK5 binding to MEKK2 WT; actives lie on both sides. binding response (% of control), % at 10 µM. 5,900 compounds, 2.4% hits. AID 1892; in the data active = binding response below about 16% or above about 210%; inactive = in between
MEKK2mut-MEK5 = signal of MEK5 binding to mutant human MEKK2, retest. shares compounds with MEKK3 PB1 HTS. bead flow cytometry, Alexa488-MEK5 binding to MEKK2 mutant. percent response, % at 10 µM. 5,900 compounds, 2% hits. AID 1893; in the data active = percent response mostly above about 71%, no sharp cut-off; inactive = mostly below about 38%;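 also: higher means compound restores mutant binding toward wildtype level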
MEKK3-MEK5 inh = MEKK3-MEK5 PB1 inhibition, single concentration confirmation | shares compounds with MEKK3 PB1 HTS | binding response (% of control), % at 10 µM | bead flow cytometry, Alexa488-MEK5 binding to MEKK3; hits give low values | 5,900 compounds, 1.8% hits;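 active = binding response below 72% of control, or above a set upper limit, though filed actives all read lower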;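 also: 100% = DMSO only wells and 0% = binding blocked by excess unlabeled MEK5; lower values mean stronger disruption of MEK5 binding to MEKK3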
* = called active by the depositor; i = inactive; . = not tested or not shown; [ ] = another dose, or the depositor's remark. Shown are actives, neighbours in structure and some others; about 3.4% of the full set was active somewhere.

SMILES | NTR1 agonist | MEKK2mut PB1 HTS | MEKK2 WT-MEK5 | TMEM16A act | MEKK3 PB1 HTS | ANO1 block | MEKK2wt confirm | MEKK2mut-MEK5 | MEKK3-MEK5 inh
NC(=S)NNC(=O)[C@@H]1CCCC[C@@H]1C(=O)O | -2 | -2 | 97 | i | 99 | i | . | . | .
O=C(OCC(=O)N1CCCC1=O)c1ncc(Cl)c(Cl)c1Cl | 0 | . | . | i | . | i | . | . | .
COc1ccc(S(=O)(=O)NCC2CCCN(Cc3cccnc3)C2)cc1 (stereo unspecified) | -1 | -4 | 56*[inhibitor] | i | 89 | i | 99 | -1 | 95
Cc1cccn2c(=O)c(/C=C(\C#N)C(=O)NC3CCS(=O)(=O)C3)c(N3CCC(C)CC3)nc12 (stereo unspecified) | -1 | -1 | 104 | i | 131* | i | 102 | -1 | 105
COc1ccc(-c2nnn(CC(=O)c3ccc4c(c3)OCCO4)n2)cc1OC | 0 | 6 | 103 | i | 123* | i | 106 | 5 | 104
CCOc1cc(N2CCOCC2)c(OCC)cc1NC(=O)CN1CCC(Cc2ccccc2)CC1 | 6 | 0 | 110 | i | 149* | i | 107 | 8 | 106
CC(=O)OCCCNc1cc(Sc2ccc(Cl)cc2)c2nonc2c1[N+](=O)[O-] | . | 0 | 104 | i | 132* | i | 95 | 0 | 95
O=C(Nc1ccc(C(F)(F)F)cc1)c1cc(S(=O)(=O)NCC2COc3ccccc3O2)ccc1F (stereo unspecified) | 25 | 1 | 123 | i | 136* | i | 122 | 13 | 103
COc1cc(O)c(C(CCN2CCCC2)c2ccc(N(C)C)cc2)c(OC)c1 (stereo unspecified) | 3 | 8 | 153* | i | 119 | i | 129 | 37 | 106
Cc1ccc(NC(=O)CC2NCCNC2=O)cc1Cl (stereo unspecified) | 1 | -1 | 106 | i | 114 | i | . | . | .
C=C(C)c1cccc(C(C)(C)NC(=O)NCc2ccc(OC)cc2)c1 | 1 | 0 | 104 | i | 133* | i | 104 | 6 | 105
O=C(O)CSc1nc(SCc2ccccc2Cl)nc2c1CCCC2 | 1 | 10 | 125 | i | 122* | i | 103 | 0 | 103
c1ccc(CSc2ccc(-c3cccs3)nn2)nc1 | 1 | 0 | 103 | i | 105 | i | . | . | .
O=C(NC1CCCCC1)C(c1cccs1)N(C(=O)c1ccco1)c1ccc2c(c1)OCCO2 (stereo unspecified) | -3 | 2 | 91 | i | 60*[inhibitor] | i | 90 | -3 | 96
Cc1ccc(NC(=O)c2c3c(nc4ccccc24)CCC3)cc1 | 1 | -2 | 84 | i | 72*[inhibitor] | i | 107 | 5 | 103
O=C(CC1C(=O)NCCN1CC1CCCCC1)NCc1ccc(F)cc1 (stereo unspecified) | 0 | -2 | 113 | i | 99 | i | . | . | .
O=c1ccc2[n+]([O-])c3ccc(O)cc3oc-2c1 | . | -9 | 50*[inhibitor] | i | 92 | . | 85 | -7 | 89
Cc1ncc([N+](=O)[O-])n1Cc1ccc(F)cc1 | 0 | -3 | 91 | i | 70*[inhibitor] | i | 98 | -6 | 98
O=C(Cc1ccc2ccccc2c1)Nc1ccccc1Br | 0 | 2 | 99 | i | 93 | i | . | . | .
COc1ccc(S(=O)(=O)NNC(=O)Nc2ccc(C)cc2C)c(OC)c1 | -1 | -3 | 100 | i | 104 | i | . | . | .
CSc1cccc(NC(=O)C2CCN(C(=O)c3ccccc3C)CC2)c1 | 3 | 1 | 108 | i | 151* | i | 96 | -12 | 96
CCn1c(SCC(=O)Nc2ccc3c(c2)OCCO3)nnc1-c1ccco1 | 0 | . | . | i | . | i | . | . | .
O=C(Cc1ccccc1)NCC(=O)OCC(=O)c1cccs1 | 3 | 5 | 107 | i | 105 | i | . | . | .
CCN(CC)c1ccc(/C=c2\sc3nnc(-c4ccccc4Cl)n3c2=O)cc1 | -5 | 22 | 44*[inhibitor] | i | 84 | i | 65 | -29 | 78
O=C(C[n+]1cc(-c2ccccc2)n2c1CCC2)N1c2ccccc2Sc2ccccc21 | -2 | 16 | 124 | i | 103 | i | . | . | .
SMILES | NTR1 agonist | MEKK2mut PB1 HTS | MEKK2 WT-MEK5 | TMEM16A act | MEKK3 PB1 HTS | ANO1 block | MEKK2wt confirm | MEKK2mut-MEK5 | MEKK3-MEK5 inh
Cc1cn(CCC(=O)Nc2ccc(N3CCOCC3)cc2)c2ccccc12 | 0 | 27 | 129 | i | 128* | i | 102 | -6 | 100
Cc1nn(C(=O)c2ccco2)c(C)c1Sc1ccc(Cl)cc1 | -1 | 0 | 103 | i | 106 | i | . | . | .
COc1ccccc1-n1cnnc1SC(C)C(=O)NCC1CCCO1 (stereo unspecified) | 5 | . | . | i | . | . | . | . | .
CCC[C@H](CN[C@@H](CNC)[C@H](C)CC)NCCc1cc(C(F)(F)F)cc(C(F)(F)F)c1 | 2 | 8 | 158* | i | 104 | i | 176 | 47 | 110
COc1ccccc1CNC(=O)COC(=O)Cc1ccc(Cl)cc1 | 0 | 13 | 115 | i | 107 | i | . | . | .
O=C(CSc1nnc(-c2ccccc2)n1C1CCCCC1)N1CCCC1 | 3 | -8 | 79 | i | 74*[inhibitor] | i | 112 | 8 | 111
COc1ccccc1NC(=O)/C(=N/OCc1ccc(F)cc1)C(C)=O | 4 | 0 | 105 | i | 108 | i | . | . | .
Cc1cc(C)cc(NC(=O)c2ccc(S(=O)(=O)C(F)F)cc2)c1 | 0 | 1 | 110 | i | 144* | i | 107 | 6 | 103
CCN(CC(=O)NCc1cccs1)C(=O)c1ccc(-c2ccc(F)cc2)o1 | -1 | . | . | i | . | . | . | . | .
C=CCNC(=O)CN(c1ccc(OC)cc1OC)S(C)(=O)=O | 0 | 7 | 123 | i | 127* | i | 98 | -2 | 100
COCC(=O)n1nc(-c2ccccc2)nc1NCc1ccc(N(C)C)cc1 | 0 | 2 | 110 | i | 109 | i | . | . | .
